Sampled rows, rich in hits. Any-hit rate of the full collection: about 1.4%.
S1P2 ag – agonists of human S1P2 receptor; O95136; S1P2-expressing cell line, agonist reporter read-out; activation, % at 4.5 µM; hit rate 0.46% among 97,000; AID 729; in the data active = activation above about 16%;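 also: 0% = vehicle low control and 100% = maximal reference agonist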
Target sequence (O95136 whole entry, looked up): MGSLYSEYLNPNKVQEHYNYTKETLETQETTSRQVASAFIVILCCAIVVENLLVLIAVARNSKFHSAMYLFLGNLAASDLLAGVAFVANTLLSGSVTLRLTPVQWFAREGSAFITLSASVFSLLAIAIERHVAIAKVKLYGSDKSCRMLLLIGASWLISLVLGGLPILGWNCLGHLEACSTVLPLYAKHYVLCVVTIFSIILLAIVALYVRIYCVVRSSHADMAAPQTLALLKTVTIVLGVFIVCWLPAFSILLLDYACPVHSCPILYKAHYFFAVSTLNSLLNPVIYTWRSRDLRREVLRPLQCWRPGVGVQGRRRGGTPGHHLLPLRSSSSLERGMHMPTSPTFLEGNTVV
GALR2 antag – antagonists of human galanin receptor 2 (GALR2); GALR2-expressing cells, antagonist mode; hit rate 0.39% among 140,000; inhibition, % at 4 µM; O43603; in the data active = inhibition above about 27%;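 also: cells stimulated with galanin 1-16 at roughly its EC80; 0% = agonist challenge control and 100% = basal control without agonist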
CD11b adhes inh – inhibitors of human CD11b/CD18 binding to fibrinogen | P05107+P11215 | K562 CD11b/CD18 adhesion to fibrinogen, ATPlite luminescence; Mn2+ added to activate the integrin | inhibition, % at 10 µM | hit rate 0.54% among 93,000;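 active = primary inhibition of 50% or more at 10 µM, then 40% or more on retest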
S1P2 antag – blocks the human S1P2 receptor. O95136. cell-based S1P2 antagonist assay, inhibition at 5 uM. inhibition, % at 5 µM. hit rate 0.21% among 97,000; in the data active = inhibition above about 45%;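 also: CRE beta-lactamase reporter cells expressing human S1P2 stimulated with S1P; 0% = agonist at EC80 alone and 100% = agonist plus reference antagonist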
CD11b adhes enh – enhancers of human CD11b/CD18 binding to fibrinogen; P05107+P11215; K562 CD11b/CD18 adhesion to fibrinogen, ATPlite luminescence; activation, % at 10 µM; hit rate 0.07% among 93,000; AID 1499;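 active = 10 µM primary screen giving 50% or more activity, confirmed by 40% or more on retest at that dose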
GALR2 agonist – activates the human galanin receptor 2. O43603. GALR2-expressing cells, agonist activation read-out. activation, % (test concentration not listed). hit rate 0.48% among 140,000; in the data active = activation above about 5%, passing the limit was not always enough;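 also: 0% = vehicle buffer wells and 100% = reference agonist at full effect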
Starred values were filed as active, the others as inactive.

Results for O=C1C2CCCN2c2ccc(S(=O)(=O)N3CCOCC3)cc2N1Cc1cccc(C(F)(F)F)c1 (stereo not drawn) ?
S1P2 ag: -3; GALR2 antag: 6; CD11b adhes inh: 1; S1P2 antag: -6; CD11b adhes enh: 142*; GALR2 agonist: -3

Results for O=C(CN1CCN(Cc2ccc(Cl)cc2)C1=O)NCCCN1CCOCC1 ?
S1P2 ag: -2; GALR2 antag: 0; CD11b adhes inh: -12; S1P2 antag: 6; CD11b adhes enh: 6; GALR2 agonist: 1

Results for COc1ccc(C2C3=C(CCCC3=O)Nc3nc(-c4cc(OC)c(OC)c(OC)c4)nn32)cc1OC (stereo not drawn) ?
S1P2 ag: 6; GALR2 antag: 0; CD11b adhes inh: -11; S1P2 antag: -8; CD11b adhes enh: 0; GALR2 agonist: 0

What do the screens show for `CCOc1ccc(-c2nnc3n2N=C(c2ccc(OC)cc2)CS3)cc1`?
S1P2 ag: 2; GALR2 antag: -1; S1P2 antag: -25; GALR2 agonist: -2

What do the screens show for `Cc1ccc2nc(-c3ccccc3)cn2c1`?
S1P2 ag: -3; GALR2 antag: 8; CD11b adhes inh: 69*; S1P2 antag: 12; CD11b adhes enh: -7; GALR2 agonist: -1

How did COC(=O)C1=CN(Cc2cccs2)C=C(C(=O)OC)C1c1cccc(OC)c1OC do in these assays?
S1P2 ag: 21*; GALR2 antag: -10; CD11b adhes inh: -9; S1P2 antag: -9; CD11b adhes enh: -3; GALR2 agonist: 1

Results for CCCn1c(=N)c(C#N)cc2c(=O)n3ccccc3nc21 ?
GALR2 antag: 8; GALR2 agonist: 0

Results for CCc1cc(=O)oc2c(CN3CCCC3)c(O)c(Cl)cc12 ?
S1P2 ag: 9; GALR2 antag: -12; CD11b adhes inh: 0; S1P2 antag: 0; CD11b adhes enh: 0; GALR2 agonist: 2

How did CN(Cc1ccccc1)c1nc(N)c([N+](=O)[O-])c(Nc2cccc(F)c2)n1 do in these assays?
S1P2 ag: 22*; GALR2 antag: 1; CD11b adhes inh: 11; S1P2 antag: -60; CD11b adhes enh: -1; GALR2 agonist: -4

How did Cc1ccc2nc(-c3sc4nc(C)ccc4c3N)[nH]c2c1 do in these assays?
S1P2 ag: -3; GALR2 antag: 24; S1P2 antag: -21; GALR2 agonist: 1

Results for O=C(Nc1ccc(Oc2ccc(NC(=O)C3CCCO3)cc2)cc1)C1CCCO1 (stereo not drawn) ?
GALR2 antag: -1; CD11b adhes inh: 3; CD11b adhes enh: -1; GALR2 agonist: -1

How did Cc1ccc(OCCCCn2cnc3ccccc32)c(C)c1 do in these assays?
S1P2 ag: -3; GALR2 antag: -13; CD11b adhes inh: 86*; S1P2 antag: 6; CD11b adhes enh: -9; GALR2 agonist: 1

Results for Cc1ccc(S(=O)(=O)O/N=C2\CCCc3ccccc32)cc1 ?
S1P2 ag: -6; GALR2 antag: 5; CD11b adhes inh: 2; S1P2 antag: 2; CD11b adhes enh: -3; GALR2 agonist: -6

How did CC(C)CN(C(=O)CSc1nncs1)c1c(N)n(CC(C)C)c(=O)[nH]c1=O do in these assays?
S1P2 ag: -3; GALR2 antag: -9; CD11b adhes inh: 23; S1P2 antag: -2; CD11b adhes enh: 0; GALR2 agonist: -1

How did CC(C)(C)Nc1nc(N2CCCC2)nc(N2CCCC2)n1 do in these assays?
S1P2 ag: -7; GALR2 antag: 4; CD11b adhes inh: -4; S1P2 antag: 47*; CD11b adhes enh: 0; GALR2 agonist: -1

What do the screens show for `Cc1cc(NC(=O)c2ccc(N3C(=O)CCC3=O)cc2)no1`?
S1P2 ag: -7; GALR2 antag: -8; CD11b adhes inh: 7; S1P2 antag: 13; CD11b adhes enh: -1; GALR2 agonist: -2

How did O=C(CCn1cnc2ccccc2c1=O)Nc1nc(-c2ccc(Br)cc2)cs1 do in these assays?
GALR2 antag: -5; CD11b adhes inh: 14; CD11b adhes enh: 63; GALR2 agonist: 7.9*

Results for COc1ccc(/C=N/Nc2cc(=O)n(C)c(=O)n2C)cc1OC ?
GALR2 antag: -7; GALR2 agonist: 0

How did Cc1cc(NC(=O)COC(=O)c2oc3c(ccc4ccccc43)c2C)no1 do in these assays?
GALR2 antag: 2; GALR2 agonist: 5.1*

How did CCN(CC)S(=O)(=O)c1ccc(C(=O)OCC(=O)N2CCN(C(=O)c3ccco3)CC2)cc1 do in these assays?
GALR2 antag: 9; CD11b adhes inh: -8; CD11b adhes enh: -1; GALR2 agonist: -1

Source: PubChem (several laboratories)
